{"source": "PubChem BioAssay (NCATS)", "note": "Records with an inconclusive call do not appear. Calls of active or inactive are those of the source. The call rests on the fitted dose curve; in most records, active means well fitted activation curve with a large enough effect; inconclusive means small, poorly fitted or top-dose-only effect, or effect the other way; inactive means flat fitted curve, though single readings scatter. On the % scale 0 is the no-effect control and ±100 the full control effect; potency means the concentration at half of the fitted maximal effect.", "data": [{"assay": "qHTS Assay for Identification of Small Molecule Agonists for Thrombopoietin (TPO) Signaling Pathway (AID 917)", "settings": "TPO signaling pathway reporter cells, agonist qHTS, stimulated with TPO at its EC50; series mostly up to 38.5 µM; activity, positive = activation: at the top concentration", "description": "NIH Molecular Libraries Screening Centers Network [MLSCN]\nNIH Chemical Genomics Center [NCGC]\nThe thrombopoietin (TPO) signaling pathway was assayed in murine Ba/F3 cells stably transfected with the human TPO receptor and a luciferase reporter gene controlled by the Glycoprotein IIb promoter (provided by Axxam). BaF3 cells are an IL-3-dependent pro B cell line that upon TPO stimulation, undergo cell division and induce the megakaryocyte marker, Glycoprotein IIb. The assay was screened at the EC50 of TPO (26 pM) to identify activators of the pathway.\nNCGC Assay Protocol Summary:\nCells were maintained at 37 C and 5% CO2in RPMI with 10% fetal bovine serum, 0.5 ng/mL murine IL-3, 100U/ml penicillin and 100 ug/ml streptomycin. Prior to plating, cells were incubated overnight in medium without IL-3. Cells were plated at 250 cells/5uL/well into white solid 1536-well plates, 23 nL of compounds were delivered by a pin tool, and 1 uL of TPO (26 pM final concentration in IL-3 deficient medium) was added. Following 24 hrs of incubation at 37 C and 5% CO2, 4 uL of Steadylite detector mix (PerkinElmer) was added, the plates incubated at room temperature for 10 min and luminescence was measured for 10 s and 2X binning by a ViewLux detector (Perkin Elmer).", "values": [{"compound": "CC(N)=NCc1cccc(CN)c1", "activity, positive = activation": "6.59% (inactive)"}, {"compound": "N[C@H](C(=O)O)[C@@H]1C[C@@H]1C(=O)O", "activity, positive = activation": "-13.2% (inactive)"}, {"compound": "C=C[C@H](N)CCC(=O)O", "activity, positive = activation": "-18.4% (inactive)"}, {"compound": "C[C@@H]1C[C@@H]2[C@H]3CCC4=CC(=O)C=C[C@]4(C)[C@]3(F)[C@@H](O)C[C@@]2(C)[C@@]1(O)C(=O)CO", "activity, positive = activation": "-15.4% (inactive)"}, {"compound": "CC(C)(C)NC[C@H](O)COc1cccc2[nH]c(=O)[nH]c12", "activity, positive = activation": "9.23% (inactive)"}, {"compound": "CCOC(=O)[C@@]12C[C@@H]1/C(=N/O)c1ccccc1O2", "activity, positive = activation": "13.2% (inactive)"}, {"compound": "CN(C)C/C=C(\\c1ccc(Br)cc1)c1cccnc1", "activity, positive = activation": "-6.08% (inactive)"}, {"compound": "CC(C)NC[C@H](O)c1ccc(NS(C)(=O)=O)cc1", "activity, positive = activation": "1.47% (inactive)"}, {"compound": "O=C1N=C(O)CN1/N=C\\c1ccc(-c2ccc([N+](=O)[O-])cc2)o1", "activity, positive = activation": "-11.9% (inactive)"}, {"compound": "O=C(NCCNC[C@@H](O)COc1ccc(O)cc1)N1CCOCC1", "activity, positive = activation": "-15.2% (inactive)"}, {"compound": "CC(C)NC[C@@H](O)COc1ccc(CCOCC2CC2)cc1", "activity, positive = activation": "-11.8% (inactive)"}, {"compound": "C[C@@H]1CNCCN1S(=O)(=O)c1cccc2cnccc12", "activity, positive = activation": "11.8% (inactive)"}, {"compound": "CC(C)(C)NC[C@H](O)c1ccc(O)c(CO)c1", "Potency": "inactive"}, {"compound": "CN1CCN(CCC=C2c3ccccc3Sc3ccc(S(=O)(=O)N(C)C)cc32)CC1", "activity, positive = activation": "-29.4% (inactive)"}, {"compound": "O=C1CC[C@H](N2C(=O)c3ccccc3C2=O)C(=O)N1", "activity, positive = activation": "11.2% (inactive)"}, {"compound": "COc1ccc(CCN(C)CCC[C@@](C#N)(c2ccc(OC)c(OC)c2)C(C)C)cc1OC", "activity, positive = activation": "-17.7% (inactive)"}, {"compound": "CC(C)=CCC/C(C)=C/CC/C(C)=C/CSc1ccccc1C(=O)O", "activity, positive = activation": "-16.1% (inactive)"}, {"compound": "COc1cc2nc(N3CCN(C(=O)[C@H]4CCCO4)CC3)nc(N)c2cc1OC", "activity, positive = activation": "-11.7% (inactive)"}, {"compound": "NC[C@](O)(CS(=O)(=O)O)c1ccc(Cl)cc1", "activity, positive = activation": "-17.1% (inactive)"}, {"compound": "CC[C@H](C)C(=O)O[C@H]1CCC=C2C=C[C@H](C)[C@H](CC[C@@H]3C[C@H](O)CC(=O)O3)[C@H]21", "activity, positive = activation": "-17.4% (inactive)"}, {"compound": "COC(=O)C1=C(C)NC(C)=C([N+](=O)[O-])[C@H]1c1ccccc1C(F)(F)F", "activity, positive = activation": "-29.1% (inactive)"}, {"compound": "COc1ccccc1N1CCN(C[C@@H](O)COc2cccc3ccccc23)CC1", "activity, positive = activation": "5.57% (inactive)"}, {"compound": "O=C(NC[C@H]1CCCCN1)c1cc(OCC(F)(F)F)ccc1OCC(F)(F)F", "activity, positive = activation": "-7.12% (inactive)"}, {"compound": "NC(N)=NN=Cc1c(Cl)cccc1Cl", "activity, positive = activation": "18.5% (inactive)"}, {"compound": "COc1ccc2c(c1)c(CC(=O)N1CCOCC1)c(C)n2C(=O)c1ccc(Cl)cc1", "activity, positive = activation": "-21.7% (inactive)"}, {"compound": "C[C@@H]1CCN=C(N)S1", "activity, positive = activation": "-14.4% (inactive)"}, {"compound": "CC[N+](CC)(CC)CC", "activity, positive = activation": "-9.42% (inactive)"}, {"compound": "CC(N)=NCCCC[C@H](N)C(=O)O", "activity, positive = activation": "-4.8% (inactive)"}, {"compound": "Cc1cccc(C)c1NC(=O)C[N+](C)(C)C", "activity, positive = activation": "-15.1% (inactive)"}, {"compound": "N[C@]1(C(=O)O)CCc2cc(C(=O)O)ccc21", "activity, positive = activation": "-17.9% (inactive)"}, {"compound": "CC(N)=NCCC[C@H](N)C(=O)O", "activity, positive = activation": "-10.7% (inactive)"}, {"compound": "COc1ccccc1NC(=O)Nc1nc(-c2cccnc2)nc2ccccc12", "activity, positive = activation": "-10.2% (inactive)"}, {"compound": "Fc1cccc(/C=N\\N=C/c2cccc(F)c2)c1", "Potency": "3.16 µM (active)"}, {"compound": "C[C@@H](/C=C\\c1cccc(Oc2ccc(F)cc2)c1)N(O)C(N)=O", "activity, positive = activation": "9.67% (inactive)"}, {"compound": "N[C@@H]1CCN(O)C1=O", "activity, positive = activation": "-17.6% (inactive)"}, {"compound": "CN1CCN2c3ccccc3Cc3ccccc3[C@@H]2C1", "activity, positive = activation": "-12.7% (inactive)"}, {"compound": "CCn1ccnc1C[C@@H]1COc2ccccc2O1", "activity, positive = activation": "7.45% (inactive)"}, {"compound": "Cc1cccc(/C=C\\c2ccccc2)n1", "Potency": "2 µM (active)"}, {"compound": "N[C@@H](CO)C(=O)O", "activity, positive = activation": "-15.2% (inactive)"}, {"compound": "O=C(Nc1cc(C(=O)Nc2ccc(S(=O)(=O)O)cc2S(=O)(=O)O)cc(C(=O)Nc2ccc(S(=O)(=O)O)cc2S(=O)(=O)O)c1)Nc1cc(C(=O)Nc2ccc(S(=O)(=O)O)cc2S(=O)(=O)O)cc(C(=O)Nc2ccc(S(=O)(=O)O)cc2S(=O)(=O)O)c1", "activity, positive = activation": "-1.69% (inactive)"}]}]}
